HP1b chromo inh = blocks HP1-beta chromodomain binding to methylated histone tails; Potency, µM (top dose mostly 114 µM), without a hit: top-dose activity change, negative = inhibition, hits mostly inhibitors; P83916; AlphaScreen HP1-beta / biotin-H3K9me3 peptide binding; actives 0.56% (n = 390,000); further: nearly all actives have a fitted effect of over 70% in size
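HP1-beta protein (50 nM final) preincubated 30 min at room temperature with biotinylated H3(1-18)K9me3 peptide (50 nM) in PBS pH 7.4, 0.01% Tween-20, then compound added for 30 min. AlphaScreen streptavidin donor/nickel chelate acceptor beads (10 ug/mL final), 30 min dark, luminescence read.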
JMJD2A Tudor = blocks the human JMJD2A Tudor domain. Potency, µM (series often up to 114 µM), without a hit: top-dose activity change, negative = inhibition, usual class: inhibitors. actives 4.4% (n = 390,000). AlphaScreen JMJD2A-Tudor / H3K4me3 peptide binding. O75164; further: on the % scale 0 is the no-effect control and ±100 the full control effect; nearly all actives have a fitted effect of over 50% in size
L3MBTL1 block = inhibitors of human L3MBTL1; Q9Y468; Potency, µM (highest dose often 57.1 µM), inactives show top-dose activity, negative = inhibition, most hits filed as inhibitors; actives 0.66% (n = 230,000); AlphaScreen L3MBTL1–H3K9me1 peptide binding; AID 485360; further: on the % scale 0 is the no-effect control and ±100 the full control effect; nearly all actives have a fitted effect of over 60% in size
Target sequence (Q9Y468 whole entry, looked up): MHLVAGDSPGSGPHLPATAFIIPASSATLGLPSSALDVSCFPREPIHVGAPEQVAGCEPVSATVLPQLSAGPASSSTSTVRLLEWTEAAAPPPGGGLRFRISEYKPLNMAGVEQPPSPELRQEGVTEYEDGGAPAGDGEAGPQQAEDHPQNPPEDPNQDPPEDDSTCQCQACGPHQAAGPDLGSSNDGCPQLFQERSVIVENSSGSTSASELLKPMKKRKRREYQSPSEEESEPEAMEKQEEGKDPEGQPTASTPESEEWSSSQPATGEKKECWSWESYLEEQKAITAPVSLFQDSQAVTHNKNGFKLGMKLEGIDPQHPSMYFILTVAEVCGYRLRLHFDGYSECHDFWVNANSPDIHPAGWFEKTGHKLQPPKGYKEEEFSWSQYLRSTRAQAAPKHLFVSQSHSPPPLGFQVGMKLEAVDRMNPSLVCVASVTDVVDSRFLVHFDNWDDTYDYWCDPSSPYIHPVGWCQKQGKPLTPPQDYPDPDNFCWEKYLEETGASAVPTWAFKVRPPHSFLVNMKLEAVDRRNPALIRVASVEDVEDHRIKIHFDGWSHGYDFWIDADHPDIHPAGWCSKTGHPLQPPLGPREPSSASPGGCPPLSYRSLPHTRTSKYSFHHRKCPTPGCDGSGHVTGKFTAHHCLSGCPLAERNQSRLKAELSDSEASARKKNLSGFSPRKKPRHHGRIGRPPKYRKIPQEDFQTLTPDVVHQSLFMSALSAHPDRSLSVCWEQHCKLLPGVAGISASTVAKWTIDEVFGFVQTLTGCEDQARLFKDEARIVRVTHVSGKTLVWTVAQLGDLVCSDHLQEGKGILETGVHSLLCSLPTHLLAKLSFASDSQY
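L3MBTL1 (50 nM) pre-complexed 30 min with biotinylated H3(1-15)K9me1 peptide (75 nM), then compounds added for 30 min at room temperature; AlphaScreen streptavidin donor/nickel chelate acceptor beads (10 ug/mL final) read after 30 min dark incubation.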
BAZ2B block = blocks human BAZ2B; AlphaScreen BAZ2B-H3K14Ac peptide displacement; Potency, µM (doses to about 114 µM), without a hit: at the top dose activity change, negative = inhibition, hits mostly inhibitors; actives 4.4% (n = 360,000); AID 504333; further: on the % scale 0 is the no-effect control and ±100 the full control effect; nearly all actives have a fitted effect of over 60% in size
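AlphaScreen displacement of biotin-H3(5-23)K14Ac peptide (50 nM final) from BAZ2B (50 nM final) in PBS pH 7.4, 0.01% Tween-20; complex preformed 30 min RT, then compounds (top 110 uM) 30 min RT, beads 20 min dark.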
G9a block = blocks human histone lysine methyltransferase G9a | Q96KQ7 | G9a H3K9 monomethylation, AlphaScreen, 2 h | Potency, µM (series often up to 102 µM), for the others: top-dose activity, negative = inhibition, actives largely listed as inhibitors | actives 8.8% (n = 350,000); further: on the % scale 0 is the no-effect control and ±100 the full control effect; nearly all actives have a fitted effect of over 75% in size
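AlphaScreen detection with an anti-monomethyl H3K9 antibody quantified product after a 2 h room-temperature reaction containing 500 nM biotinylated H3K9 peptide, 20 µM SAM and 20 nM enzyme, which had been preincubated 15 min with compound.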
Numbers without * were called inactive; [ ] = remark or other dose. This is a sample that favours compounds with a hit; in the whole collection about 11% have one here. The call rests on the fitted dose curve; in most records, active means well fitted inhibition curve with a large enough effect; inconclusive means small, poorly fitted or top-dose-only effect; inactive means no such curve, though single readings can be large or run the other way. Potency means the concentration at half of the fitted maximal effect.

How did CCOc1ccc(Nc2oc(/C=C/c3cc(OC)c(OC)c(OC)c3)nc2C#N)cc1 do in these assays?
HP1b chromo inh: 30%; JMJD2A Tudor: -11%; BAZ2B block: -24%; G9a block: 4%[59 µM]

What do the screens show for `Cc1cc(/C=C2\C(=N)N3N=C(c4ccco4)SC3=NC2=O)c(C)n1Cc1ccccc1`?
HP1b chromo inh: -23%; JMJD2A Tudor: 45µM*; L3MBTL1 block: inconclusive; BAZ2B block: inconclusive; G9a block: 28µM*

Results for CN(Cc1ccco1)C(=O)CCc1nc2sc3c(c2c(=O)[nH]1)CCCC3 ?
HP1b chromo inh: -2%; JMJD2A Tudor: inconclusive; BAZ2B block: inconclusive; G9a block: 79µM*

Results for Cc1cc([N+](=O)[O-])cc2c1-c1ncccc1C2=Nc1ccccc1 ?
HP1b chromo inh: -4%; JMJD2A Tudor: -35%; L3MBTL1 block: -2%; BAZ2B block: -39%; G9a block: inconclusive

Results for COc1ccccc1CNC(=O)CCCn1c(=O)c2ccccc2n(Cc2ccc(C)cc2)c1=O ?
HP1b chromo inh: 16%; JMJD2A Tudor: -12%; BAZ2B block: 2%; G9a block: 10%[59 µM]

What do the screens show for `COc1cccc(N2CCN(C(=O)c3ccc(C)c(NC(=O)c4nsc5ccccc45)c3)CC2)c1`?
HP1b chromo inh: 7%[57 µM]; JMJD2A Tudor: -30%; BAZ2B block: 1%; G9a block: -7%[59 µM]

What do the screens show for `COc1cc(/C=N/n2c(COc3ccccc3)n[nH]c2=S)cc(Br)c1O`?
HP1b chromo inh: -19%; JMJD2A Tudor: 13µM*; BAZ2B block: -29%; G9a block: 1.3µM*

What do the screens show for `CCOc1ccccc1N1CCN(CC(=O)Nc2cc(C)on2)CC1`?
HP1b chromo inh: 12%; JMJD2A Tudor: -14%; L3MBTL1 block: 5%; BAZ2B block: -3%; G9a block: -1%

How did Cc1[nH]c2ccccc2c1SCCNC(=O)c1ccc(F)cc1 do in these assays?
HP1b chromo inh: 14%; JMJD2A Tudor: inconclusive; BAZ2B block: -23%; G9a block: -3%[59 µM]

Results for Cc1cc(C)c(S(=O)(=O)NCC(c2ccc(N(C)C)cc2)N2CCOCC2)c(C)c1 (stereo unspecified) ?
HP1b chromo inh: inconclusive; JMJD2A Tudor: 50µM*; BAZ2B block: 40µM*; G9a block: inconclusive

Results for COc1ccccc1NS(=O)(=O)c1cc(N)ccc1N1CCCC1 ?
HP1b chromo inh: 14µM*; JMJD2A Tudor: inconclusive; L3MBTL1 block: -14%

What do the screens show for `CC(/C=C1\SC(=S)N(NC(=O)c2ccccc2C)C1=O)=C\c1ccccc1`?
HP1b chromo inh: inconclusive; JMJD2A Tudor: inconclusive; L3MBTL1 block: -3%; BAZ2B block: inconclusive; G9a block: 28µM*

Results for Cc1ccc2nc(NC(=O)C3CCCN(S(=O)(=O)c4cccc5nsnc45)C3)sc2c1 (stereo unspecified) ?
HP1b chromo inh: -3%; JMJD2A Tudor: inconclusive; L3MBTL1 block: -10%; BAZ2B block: -39%; G9a block: 35µM*

Results for O=C(N[C@@H](Cc1ccccc1)c1nc2ccccc2[nH]1)c1cc([N+](=O)[O-])ccc1Cl ?
HP1b chromo inh: 16%; JMJD2A Tudor: -14%; L3MBTL1 block: 3%; BAZ2B block: -31%; G9a block: 10µM*

What do the screens show for `COc1ccc(C(=O)C2CCCN(C(=O)c3ccc(CSC)o3)C2)cc1F` (stereo unspecified)?
HP1b chromo inh: 10%; JMJD2A Tudor: -32%; BAZ2B block: -33%; G9a block: 32µM*

How did CCCc1cc(=O)oc2cc(C)cc(OC(C)C(=O)NCCCN3CCOCC3)c12 (stereo unspecified) do in these assays?
HP1b chromo inh: 29%; JMJD2A Tudor: -13%; BAZ2B block: -31%; G9a block: -1%[59 µM]

How did CCOc1cccc(-c2nnc3sc(-c4ccco4)nn23)c1 do in these assays?
HP1b chromo inh: -11%; JMJD2A Tudor: -32%; L3MBTL1 block: 0%; BAZ2B block: 4%; G9a block: 7.9µM*

What do the screens show for `C=C(C)C(=O)N1CC2(CC(c3cccc(NC(=O)/C=C\C=C/C)c3)=NO2)C[C@H]1C(N)=O` (stereo partly specified)?
HP1b chromo inh: -22%; JMJD2A Tudor: 11µM*; BAZ2B block: -17%; G9a block: inconclusive

What do the screens show for `CCc1ccccc1OCCSc1nnc(-c2cc(OC)c(OC)c(OC)c2)o1`?
HP1b chromo inh: 26%; JMJD2A Tudor: -26%; BAZ2B block: -16%; G9a block: 0%[59 µM]

Results for Cc1ccc(S(=O)(=O)NC(C(=O)Oc2cc3oc(=O)cc(C)c3cc2Cl)C(C)C)cc1 (stereo unspecified) ?
HP1b chromo inh: 15%; JMJD2A Tudor: -11%; L3MBTL1 block: 11%; BAZ2B block: -4%; G9a block: 16%[59 µM]

How did Cc1ccccc1OC1=NS(=O)(=O)c2ccccc21 do in these assays?
HP1b chromo inh: 14%; JMJD2A Tudor: inconclusive; L3MBTL1 block: 3%; BAZ2B block: -32%; G9a block: inconclusive

What do the screens show for `CCCC1=C/C(=C/c2ccc(-c3ccccc3OC)o2)C(=O)O1`?
HP1b chromo inh: -28%; JMJD2A Tudor: inconclusive; L3MBTL1 block: -18%; BAZ2B block: 40µM*; G9a block: 28µM*

How did CC(=O)N1CCN(c2ccc(NC(=O)c3ccc4c(c3)OCCO4)cc2)CC1 do in these assays?
HP1b chromo inh: 4%; JMJD2A Tudor: -10%; BAZ2B block: 6%; G9a block: inconclusive

What do the screens show for `CCOC(=O)c1cnc(N2CCN(c3ccc(OC)cc3)CC2)c2ccccc12`?
HP1b chromo inh: 1%[57 µM]; JMJD2A Tudor: inconclusive; BAZ2B block: inconclusive; G9a block: 14µM*

Results for CCC1CCC(N2CCN(c3ccc([N+](=O)[O-])cc3)CC2)CC1 (stereo unspecified) ?
HP1b chromo inh: -1%; JMJD2A Tudor: inconclusive; L3MBTL1 block: -8%; BAZ2B block: 71µM*

Results for COc1ccc(C2CC(=O)N(Cc3ccccc3)c3c2c(C)nn3-c2nc(C)cc(C)n2)c(OC)c1 (stereo unspecified) ?
HP1b chromo inh: 43%; JMJD2A Tudor: -13%; BAZ2B block: -21%; G9a block: -4%[59 µM]

Results for COc1cc(-c2noc(-c3ccc(N(C)C)c([N+](=O)[O-])c3)n2)cc(OC)c1OC ?
HP1b chromo inh: 24%; JMJD2A Tudor: -16%; BAZ2B block: -1%; G9a block: -30%[59 µM]

What do the screens show for `N#CC1=C(N)N2C(=C(C#N)C1c1ccc(Br)cc1)Nc1ccccc12` (stereo unspecified)?
HP1b chromo inh: 1%; JMJD2A Tudor: -29%; L3MBTL1 block: 14%; BAZ2B block: 4%; G9a block: 10µM*

What do the screens show for `CCn1c2ccccc2c2cc(NC(=O)COc3cc(C)ccc3C)ccc21`?
HP1b chromo inh: 66%; JMJD2A Tudor: -19%; BAZ2B block: 30%; G9a block: 22%[59 µM]

What do the screens show for `CN1CCN(NS(=O)(=O)c2ccc(Cl)cc2)CC1`?
HP1b chromo inh: 15%; JMJD2A Tudor: -11%; BAZ2B block: 1%; G9a block: 1.1µM*

Assay outcomes from PubChem BioAssay.
